NOD2 RIPK2 PPI = NOD2-RIPK2 protein interaction inhibition. 0.38% of 360,000 active. inhibition, % at 4.98 µM. CHO BLA complementation NOD2-RIPK2, CCF4 ratio. AID 624267. O43353; in the data active = inhibition above about 21%;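 note: 0% = vehicle only and 100% = reference blocker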
Target sequence (O43353 whole entry, looked up): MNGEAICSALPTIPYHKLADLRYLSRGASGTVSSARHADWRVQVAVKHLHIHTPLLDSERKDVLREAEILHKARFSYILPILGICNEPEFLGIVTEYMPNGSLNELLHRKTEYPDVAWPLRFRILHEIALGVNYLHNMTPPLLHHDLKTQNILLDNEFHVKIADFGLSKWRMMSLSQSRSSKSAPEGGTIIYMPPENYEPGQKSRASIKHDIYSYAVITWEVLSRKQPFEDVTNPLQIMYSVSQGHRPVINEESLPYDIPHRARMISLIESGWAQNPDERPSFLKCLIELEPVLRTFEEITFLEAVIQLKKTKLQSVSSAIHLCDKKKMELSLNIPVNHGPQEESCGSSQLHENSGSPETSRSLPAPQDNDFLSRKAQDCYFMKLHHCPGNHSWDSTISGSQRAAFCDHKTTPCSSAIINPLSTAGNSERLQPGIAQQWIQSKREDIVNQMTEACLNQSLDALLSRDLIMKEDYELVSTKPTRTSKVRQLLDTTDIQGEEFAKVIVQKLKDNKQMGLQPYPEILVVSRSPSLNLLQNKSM
ABHD5 PLIN5 PPI = ABHD5-PLIN5 protein interaction inhibition; Split G. princeps luciferase complementation, luminescence, 4 h; Q00G26+Q8WTS1; 0.78% of 360,000 active; inhibition, % at 4 µM; AID 602281;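 active = inhibition above the mean inhibition across every tested compound plus 3 SD, cut at about 22% in these data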;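 note: 0% = DMSO only wells and the 100% control is not disclosed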
Beta2AR agonist = agonists of human beta-2 adrenergic receptor inducing internalization. Am2.2-beta2AR cells, FAP receptor internalization, flow cytometry. AID 504454. 0.43% of 340,000 active. P07550. response, % (concentration not given with the values);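 active = response above a set limit, near 3 SD of response in nonfluorescent compounds, cut at about 42% in these data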
TLR9-MyD88 inh = TLR9-MyD88 interaction inhibition. Q9NR96+Q99836. CHO BLA complementation TLR9-MyD88, CCF4 FRET ratio. inhibition, % at 4.98 µM. 0.21% of 340,000 active;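 active = inhibition above the mean over all tested compounds plus 3 SD, cut at about 21% in these data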;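 note: 0% = DMSO only wells and 100% = clavulanate BLA inhibitor control wells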
Exocytosis inh = lytic granule exocytosis inhibition; TALL-104 LAMP-1 surface exposure, flow cytometry; cells stimulated with thapsigargin and PMA; inhibition, % at 10 µM; 0.66% of 360,000 active;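 active = inhibition above about 55%, limit read from the data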
TLR4-MyD88 BLA = TLR4-MyD88 interaction inhibition in cells; O00206+Q99836; HeLa CL3-4 TLR4/MyD88 BLA complementation, FRET ratio; inhibition, % at 8.4 µM; 0.18% of 200,000 active; in the data active = inhibition above about 25%;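 note: 0% = vehicle and 100% = reference inhibitor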
ABHD5-PLIN5 conf = confirmation of human ABHD5-PLIN5 interaction inhibitors; 67% of 2,200 active; inhibition, % at 4 µM; AID 651612; biochemical ABHD5-PLIN5 interaction, luminescence; shares compounds with ABHD5 PLIN5 PPI; in the data active = inhibition above about 23%;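 note: 0% = DMSO vehicle wells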
HNF4 split-luc = HNF4 split-luciferase signal hit, counter-screen; inhibition, % at 4 µM; shares compounds with ABHD5 PLIN5 PPI; AID 651674; HNF4 dimerization, luminescence, biochemical; 77% of 2,200 active;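 active = mean inhibition across replicate wells exceeding the computed hit threshold, cut at about 13% in these data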;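 note: light from luciferase halves that rejoin when HNF4 fusion proteins dimerize; 0% = DMSO only wells and the 100% control is not given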
Exocytosis CP01 = blocks lytic granule exocytosis. shares compounds with Exocytosis inh. TALL-104 cells, LAMP-1 externalization, flow cytometry; stimulated with PMA plus thapsigargin. inhibition, % at 10 µM. 11% of 1,500 active. AID 651954; in the data active = inhibition above about 60%;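 note: 0% = stimulated vehicle wells and 100% = unstimulated wells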
An asterisk follows results filed as active; nt = no result shown. Sampled rows, rich in hits. Any-hit rate of the full collection: about 2%.

SMILES	NOD2 RIPK2 PPI	ABHD5 PLIN5 PPI	Beta2AR agonist	TLR9-MyD88 inh	Exocytosis inh	TLR4-MyD88 BLA	ABHD5-PLIN5 conf	HNF4 split-luc	Exocytosis CP01
O=C(CSc1nc2ccccc2c(=O)n1-c1ccc(F)cc1F)NC1CC1	-3.6	1.9	nt	-8.0	-1.1	nt	nt	nt	nt
O=c1cc(O)nc(SCc2ccccc2)n1-c1ccccc1	-2.5	-1.1	-5.2	-3.2	0.2	6.4	nt	nt	nt
CN1C(=O)C2(NC(=O)c3ccccc3N2C)c2ccccc21 (configuration not stated)	-10.4	-1.6	-2.6	2.6	-4.8	nt	nt	nt	nt
CCc1ccc(NC(=O)C(=O)NCC2CCCN2S(=O)(=O)c2ccccc2)cc1 (configuration not stated)	2.1	-7.3	7.5	-7.1	0.5	nt	nt	nt	nt
O=C(CN1C(=O)CSc2ncccc21)Nc1ccccc1F	1.9	2.8	9.1	3.7	-1.5	nt	nt	nt	nt
COc1cccc(C(=O)Oc2ccccc2/C=C\C(=O)c2cc3ccccc3o2)c1	9.8	83.4*	10.6	4.9	86.2*	12.4	98.6*	101.5*	19.5
Cn1nc(C(F)(F)F)c2cc(C(=O)Nc3ccc(C(F)(F)F)cc3)sc21	-2.4	1.4	11.7	6.2	85.5*	nt	nt	nt	2.5
O=C1Nc2cccc3c2N(CCC3)C2=C1CCC2	-5.6	5.7	nt	-12.3	1.5	nt	nt	nt	nt
O=C(COC(=O)/C=C/c1ccc(F)cc1)Nc1ccc2[nH]c(=O)[nH]c2c1	-4.8	0.8	-0.9	-8.4	-12.8	nt	nt	nt	nt
CCCc1cc(CN2CCOCC2)c(O)c(CN2CCOCC2)c1O	2.7	25.5*	-0.7	-2.5	78.7*	nt	63.1*	99.5*	28.5
COc1cc(NC(=O)CN2C(=O)COc3ccccc32)cc(OC)c1	12.4	0.9	-0.1	-9.5	-2.4	nt	nt	nt	nt
Cc1ccc(NC(=O)c2cc(-c3ccc(C)o3)nc3ccccc23)cc1	-9.3	35.3*	2.9	-5.0	84.0*	-4.0	38.0*	39.6*	-12.0
CCOC(=O)c1c(-c2ccc(C)o2)csc1NC(=O)COC(=O)c1cccs1	16.4	26.8*	8.4	1.4	97.1*	11.2	10.1	27.5*	-3.9
CCOC(=O)c1sc(NC(=O)CSc2n[nH]c(-c3ccncc3)n2)c(C#N)c1C	-7.8	5.2	5.8	10.6	3.1	-10.9	nt	nt	nt
O=C(Cn1nc(-c2ccccc2)c2ccccc2c1=O)Nc1ccc(F)cc1	-3.4	7.9	-6.2	-14.3	-2.7	nt	nt	nt	nt
COc1cccc(-c2nc(N3CCCCC3)c3ccccc3n2)c1O	-14.0	-0.6	16.0	0.2	76.6*	nt	nt	nt	9.0
CC(=O)c1cccc(NC(=O)/C(=C/c2ccco2)NC(=O)c2ccco2)c1	-3.0	2.1	-3.1	-0.1	-3.8	nt	nt	nt	nt
COc1ccc(CNCCC(c2ccc(OC(C)C)cc2)C(C)C)cc1OC (configuration not stated)	-4.3	8.1	28.3	-7.0	14.6	4.9	nt	nt	nt
Cc1ccc2nc(N(CCCN(C)C)C(=O)c3cc(-c4cccs4)nc4ccccc34)sc2c1	-0.1	25.1*	18.3	-22.8	71.8*	nt	14.4	0.8	40.2
CC1=NOC(=O)/C1=C/c1ccc(-c2ccc(Cl)cc2)o1	-2.7	33.1*	65.2*	6.0	77.9*	17.2	99.2*	107.4*	100.9*
C(=C\c1ccccc1)/CSc1nnc(-c2cnccn2)n1Cc1ccco1	-4.0	36.6*	-4.8	-3.6	62.7*	9.6	18.6	28.6*	-9.1
